PubChem BioAssay AID1498 (National Center for Advancing Translational Sciences (NCATS), 2009)
Records with an inconclusive call do not appear. Active and inactive are the calls of the source. Calls follow the shape of the full dose curve.

Experiment: Confirmation Concentration-Response Assay for Modulators of Lamin A Splicing
Conditions: RFP activity: RFP channel at top concentration, at 46.1 µM; ratio activity: GFP/RFP ratio at top concentration, at 46.1 µM
From the text: NCGC Assay Overview: Hutchinson-Gilford Progeria Syndrome (HGPS) is a pediatric premature aging disease caused by a spontaneous mutation in the lamin A/C (LMNA) gene. The mutation activates a cryptic splice site in the LMNA pre-mRNA which results in production of a pre-lamin A protein that cannot be processed properly. The mutant protein accumulates in the nucleus and negatively affects numerous cellular functions. Correction of the splicing defect in HGPS patient cells using a targeted oligonucleotide (exo11) leads to reversal of the cellular disease phenotypes. To identify small molecule modulators of aberrant LMNA splicing, a homogenous assay was constructed in HeLa cells that used a GFP containing minigene to report on correction of aberrant splicing in lamin A and a RFP (DsRed2) to report on cell viability, uniformity and nonspecific effects on the assay signal. This assay was adapted to laser-scanning microplate cytometry (Acumen, TTP Labtech) where miniaturization of the assay to a 1,536-well plate format was possible. Select compounds active in the primary screen (AID 1487) were chosen for confirmation based on potency, efficacy, SAR and activity in other assays in PubChem and at NCGC. References: Bowen, W. P.; Wylie, P. G. Application of Laser-Scanning Fluorescence Microplate Cytometry in High Content Screening. Assay Drug Dev Technol 2006;4:209-221. Scaffidi P, Misteli T. Reversal of the cellular phenotype in the premature aging disease Hutchinson-Gilford progeria syndrome. Nat. Med. 2005;11:440-445.
NCGC Assay Protocol Summary: Reagents/Controls: Stable clones expressing DsRed2 and lamin A-EGFP were generated by Cell and Molecular Technologies in S3 HeLa cells. HeLa cells were prepared for the assay when they were 70-90% confluent. The cells were counted and resuspended in Opti-MEM I (no phenol red; Gibco), 2% FBS, 1% penicillin/ streptomycin (Gibco) at concentration of 120 cells/uL concentration. The suspension was passed through a Falcon basket filter with pore size 40um (Beckton Dickson). Control titrations: column […] 1536-well plate contained a sixteen point titration (1:2 dilutions) in duplicate of ancitabine (Sigma: A8598) beginning at 40 uM final concentration. Column 2 contained a sixteen point titration (1:2 dilutions) of cycloheximide beginning at 1.4 mM final concentration. Column 3 contained ancitabine at 40 uM and column 4 contained was the vehicle control (0.5% DMSO final concentration). Assay Steps: 5 uL of HeLa cells were plated in Aurora LoBase black clear bottom (cyclic-olefin polymer) 1536-well plates at a final density of 600 cells/well. Controls and library compounds were added with a 1536-well pin array using the Kalypsys pin-tool. The plates were then incubated for 48 hrs in a cell-culture incubator (37 °C; 5% CO2, 98% humidity). Following incubation the plates were read on the Acumen Explorer using the 488 nm laser. Data was collected on objects between 10 and 100 um in size. Cell objects were defined by a 15 um width x 10 um depth filter. The ratio of the total object intensity in PMT1 (500-530 nm emission; GFP) over PMT3 (575-640 nm emission; RFP) was calculated for analysis. Keywords: NIH Roadmap, MLSCN, MLI, MLSMR, qHTS, NCGC, lamin A, Progeria, RNA splicing.

Structure (SMILES) | RFP activity | outcome | ratio activity
c1ccc(C2OCCN3CCCCC23)cc1 (stereo unspecified) | -2.54% | inactive | -7.51%
CN1C(=O)CCS(=O)(=O)[C@@H]1c1ccc(Cl)cc1 | -19.9% | inactive | -2.66%
